# Laboratory results reported in PubChem BioAssay AID1863 (Southern Research Specialized Biocontainment Screening …, 2009).
# Among all 300,000 compounds or so, about 480 (0.16%) were called active. Not all results are given here. Potency and affinity values are given separately. Unmarked numbers belong to inactive results.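 Rule for the calls: active = inhibition over 29.93%, a cutoff 3 SD above the screen mean, later confirmed by dose response; inconclusive = inhibition over 29.93% but no dose response follow-up; inactive = inhibition at most 29.93% or unconfirmed.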 Peptide text beside a SMILES is read from it. * marks the point of attachment. Boc = CC(C)(C)OC(=O)*
# Test: inhibitors of PhoP regulon expression, primary screen, Salmonella Typhimurium, GFP reporter (AID 1863);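 note: 0% = low Mg2+ inducing control and 100% = high Mg2+ repressing control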
# Conditions: S. Typhimurium PhoP-regulated promoter GFP reporter, 4 h; at 50 µM; stronger effect = higher value
row,SMILES,inhibition [%]
1,O=[N+]([O-])c1cccc(-c2ccn[nH]2)c1,-3.87
2,O=[N+]([O-])c1cc(-c2ccn[nH]2)ccc1Cl,-3.78
3,Cc1cc(C(C)(C)C)ccc1OCCN(C)C,-7.47
4,C[N+](C)(CCOc1ccccc1)Cc1ccccc1 (tested in a mixture with another compound),-8.86
5,Cc1cc(C(C)(C)C)ccc1OCCOCCN1CCCC1,3.82
6,CC(C)(C)c1ccc(OCCNCc2ccccc2)cc1,-2.16
7,Cc1ccccc1CSc1nnc(-c2ccncc2)n1C,1.82
8,COc1ccccc1C(=O)NCCC(=O)NC(C)c1ccc(-n2ccnc2)cc1 (stereo not given),9.9
9,C[N+](C)(C)CCCCCC[N+](C)(C)C,-9.93
10,CCCCCC[N+](C)(C)CCSSCC[N+](C)(C)CCCCCC,-6.44
11,C#CC[N+](C)(C)CCCCCCCCCC,8.05
12,C[N+](C)(C)CCCCCCCCCC[N+](C)(C)C,-6.25
13,CCN(CC)CCCNC(=O)c1c(O)c2cc(F)cc3c2n(c1=O)C(C)CC3 (stereo not given),8.52
14,CC1CCc2cc(F)cc3c(O)c(C(=O)NCCN(C)C)c(=O)n1c23 (stereo not given),2.46
15,CN1CCN(c2c(F)cc3c(=O)c(C(=O)O)cn4c3c2SCC4)CC1,-8.39
16,O=C(c1cncc(Br)c1)N1CCN(S(=O)(=O)c2ccccc2C(F)(F)F)CC1,-1.26
17,Cc1ccc(C(=O)N/C(=C\c2cccnc2)C(=O)N2CCCC2)cc1,-6.95
18,Cc1ccc(C2=Nc3ccccc3NC(C)(c3ccc(C)o3)C2)o1 (stereo not given),-5.88
19,Cc1nnsc1S(=O)c1ccc(Cl)c(Cl)c1 (stereo not given),3.99
20,N#Cc1ccccc1CSCCNC(=O)Cc1c(F)cccc1Cl,-5.66
21,COc1cccc(Cn2c(C3CC3)nc3ccc(NC(=O)c4ccco4)cc3c2=O)c1,-9.67
22,O=C(O)Cc1cn(-c2ccccc2)nc1-c1ccccc1,-1.05
23,Cc1ccc(-c2nn(-c3ccccc3)cc2CSC(=N)N)cc1,2.16
24,OCc1cn(-c2ccccc2)nc1-c1ccc(Br)cc1,-1.5
25,OCc1cn(-c2ccccc2)nc1-c1ccc(-c2nn(-c3ccccc3)cc2CO)cc1,14.7

row,SMILES,inhibition [%]
1,CC1=Nn2c(nc3sc4c(c3c2=O)CCCC4)SC1,-2.64
2,Cc1cnc(NC(=O)c2ccncc2)s1,1.84
3,C=CCOC(=O)C1=C[C@@H](c2ccc(Br)cc2)[C@H](CCCO)[C@@H](OCC)O1,-3.82
4,COc1cc(NS(=O)(=O)c2ccc(NS(=O)(=O)c3ccc(C)cc3)cc2)nc(OC)n1,12.1
5,COCC(=O)Nc1ccc(N2CCN(c3ccccc3)CC2)c(F)c1,21.5
6,Cc1ccc(SCCc2ccc(C)nc2)cc1,9.59
7,CCNC(=S)NNC(=O)c1ccccc1Cl,8.03
8,COCCCNC(=S)NNC(=O)c1ccccn1,8.59
9,C=CCOC(=O)C1=C(C)NC(SCC(=O)Nc2nccs2)=C(C#N)C1c1cccs1 (stereo not given),-14.1
10,CCOC(=O)Cn1cnc2sc(C(=O)OC)c(C)c2c1=O,-1.36
11,Cc1ccc(NC(=O)Nc2ccccc2)cc1[N+](=O)[O-],-2.21
12,O=C(Nc1ccc(Cl)c(Cl)c1)Nc1ccccc1C(=O)O,4.95
13,O=C(Nc1ncc([N+](=O)[O-])s1)c1ccccc1Br,-1.22
14,O=C(Nc1ccccc1)Nc1ccc(F)c([N+](=O)[O-])c1,8.9
15,O=C(Nc1ccc(Cl)c(Cl)c1)Nc1ccccn1,8.31
16,O=C(CCS(=O)(=O)c1ccccc1)Nc1ncc([N+](=O)[O-])s1,11.2
17,CCN(CC)P(=O)(c1ccccc1)c1c(C)nc2ccccn12 (stereo not given),-1.09
18,CC12CCC(C(=O)NC3CCCC3)(CC1=O)C2(C)C (stereo not given),-12.7
19,COc1ccc(-c2nnn(CC(=O)N(CC3CCCO3)C(C(=O)NC(C)(C)C)c3ccco3)n2)cc1OC (stereo not given),2.77
20,COCCCNC(=O)CN(c1cc(Cl)cc(Cl)c1)S(C)(=O)=O,-4.71
21,N#CCOc1nc(N2CCOCC2)nc(N2CCOCC2)n1,-1.4
22,COc1ccc(CN(CC(=O)NCC2CCCO2)C(=O)CNS(=O)(=O)c2ccc(C)cc2)cc1 (stereo not given),-1.33
23,CC(NC(=O)C1CCN(S(=O)(=O)c2ccc3nc4c(c(C(=O)O)c3c2)CCCC4)CC1)c1ccccc1 (stereo not given),-8.3
24,CCN(CC)S(=O)(=O)c1ccc(OC)c(NS(=O)(=O)Cc2ccccc2)c1,6.46
25,O=C(O)c1cccc(Nc2ncnc3sccc23)c1,-0.32

row,SMILES,inhibition [%]
1,COc1ccccc1N1CCN(CC(=O)c2c(C)[nH]c3cc(C)ccc23)CC1,-0.55
2,CC(C)c1nnc(NC(=O)c2ccc(S(=O)(=O)N3CCOCC3)cc2)s1,-9.01
3,O=C(NCCC1=CCCCC1)c1ccc2c(c1)N(Cc1ccccc1)C(=O)CS2,6.9
4,CCn1c(/C=C/N(C)c2ccccc2)[n+](CC)c2ccc(Cl)cc21,-2.39
5,CCOC(=O)c1ccc2c(c1)n(CC)c(/C=C/N(C)c1ccccc1)[n+]2CC,-11
6,COc1ccc(C(=O)N2CCN(Cc3ccccc3)CC2)cc1[N+](=O)[O-],-3.7
7,O=C(NCCCn1ccnc1)c1ccc(Br)cc1,12.6
8,Clc1cc2cccnc2c2ccccc12,2.15
9,O=C(Oc1c(Cl)cc(Cl)c2cccnc12)c1cccs1,14.3
10,Oc1c(I)cc(I)c2cccnc12,-1.32
11,Oc1c(Cl)cc(CN2CCCCC2)c2cccnc12,14.1
12,Cc1ccc(S(=O)(=O)Nc2ccc(O)c3cccnc23)cc1,6.3
13,O=c1oc2ccccc2c(O)c1Cc1cc(Cl)c2cccnc2c1O,-10
14,O=C(Oc1ccc(Cl)c2cccnc12)c1ccco1,19.6
15,Cc1ccc(S(=O)(=O)Nc2ccc(O)c3ncccc23)cc1,10.5
16,CCC(=O)c1cc2c(cc1NC(=O)c1ccccc1)OCCO2,5.62
17,CN(C)S(=O)(=O)c1ccc(N2CCCC2)c(C(=O)Nc2nc(-c3ccc(F)c(F)c3)cs2)c1,3.09
18,Cc1ccc(CN2C(=O)NC(Cc3c[nH]c4ccccc34)C2=O)cc1 (stereo not given),4.26
19,COC(=O)c1cc(NC(=O)CC2SCCNC2=O)cc(C(=O)OC)c1 (stereo not given),-10.7
20,COc1ccc(/C=N/Nc2cc(N(C)C)nc(N(C)C)n2)cc1,-15.8
21,CC(C)(C)c1ccc(C(=O)N2CCC(C(=O)NCc3ccncc3)CC2)cc1,-6.15
22,O=C(NCc1cccs1)c1cc(S(=O)(=O)N2CCCCC2)ccc1Cl,2.07
23,COc1cc(C(=O)NCc2cccc3ccccc23)ccc1OCc1ccccc1,-2.04
24,COc1ccc(/C(N)=N/O)c(OC)c1,-1.42
25,Nc1ccc(-n2ccnc2)cc1,1.57

row,SMILES,inhibition [%]
1,COc1ccc(CSC(=N)N)cc1[N+](=O)[O-],5.38
2,COc1ccc(Br)cc1CSC(=N)N,5.81
3,CCCOc1ccc(Br)cc1CSC(=N)N,55.8
4,CCOc1ccc(CSC(=N)N)cc1[N+](=O)[O-],41
5,CCOc1ccc(Br)cc1CSC(=N)N,26.3
6,CCCCOc1ccc(CSC(=N)N)cc1Cl,0.89
7,C/C(=N\NC(=O)CNC(=O)c1ccc(F)cc1)c1ccco1,4.52
8,Cc1ccc(NC(=O)N[C@@H](CC(C)C)C(=O)O)c(C)c1,-7.38
9,O=C(NCc1ccccn1)Nc1ccccc1Cl,-6.1
10,CCN(CCN1CCCC1)C(=O)C1CCC(=O)N(CCCN2CCOCC2)C1 (stereo not given),2.18
11,CCCCCCn1c(N2CCCC2)nc2c1c(=O)[nH]c(=O)n2C,2.66
12,O=C1CCCN1CCCNS(=O)(=O)c1ccccc1,10.7
13,Cc1cc(C)nc(N/C(=N\S(=O)(=O)Cc2ccccc2)Nc2cccc(Cl)c2C)n1,8.54
14,CC(C)(C)OC(=O)N1CCC[C@@H]1CO,1.69
15,CC(C)CC(NC(=O)OC(C)(C)C)C(=O)NC(C(=O)N1CCCC1C(N)=O)C(C)C (stereo not drawn) (Boc-Leu-Val-Pro-NH2; configuration not given here),-6.98
16,CCCC(=O)N1CC(=O)Nc2ccc(C)cc2C1c1ccccc1 (stereo not given),-6.57
17,S=C(NCc1ccccc1)N1CCCCC1,0.84
18,O=S(=O)(NCC(c1ccc2c(c1)OCO2)N1CCOCC1)c1ccc(Cl)cc1 (stereo not given),-2.72
19,CC(=O)c1c(C)n([O-])c2ccc(C)cc2[n+]1=O,0.85
20,CC(=O)c1c(C)n([O-])c2cc(C)ccc2[n+]1=O,-0.54
21,O=[n+]1c2c(n([O-])c3cc(F)c(F)cc31)CCCC2,-5.91
22,COc1ccc2c(c1)[n+](=O)c(C(C)=O)c(C)n2[O-],7.33
23,Cc1ccc(NC2c3ncccc3C(=O)N2Cc2ccco2)c(C)c1 (stereo not given),-7.26
24,O=C(CCSCCC(=O)N1CCCC1)N1CCCC1,0.69
25,Cc1c(C)n2c(SCC(=O)NC3CCCCC3)nnc2[nH]c1=O,2.36
